Experimental data published in PubChem BioAssay.

biological target: Concanavalin-A (Canavalia ensiformis) (UniProt P02866); assay: compounds binding concanavalin A lectin – biochemical, small-molecule microarray, Alexa647 label, 635 nm, artefact control for SMM control protein annotation, primary screen (AID 1127); settings: ConA-A647 binding fluorescence, higher = more signal;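 further: z combines 667 nm emission intensity with signal-to-noise across three replicate slides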
Sequence (P02866 whole entry, looked up): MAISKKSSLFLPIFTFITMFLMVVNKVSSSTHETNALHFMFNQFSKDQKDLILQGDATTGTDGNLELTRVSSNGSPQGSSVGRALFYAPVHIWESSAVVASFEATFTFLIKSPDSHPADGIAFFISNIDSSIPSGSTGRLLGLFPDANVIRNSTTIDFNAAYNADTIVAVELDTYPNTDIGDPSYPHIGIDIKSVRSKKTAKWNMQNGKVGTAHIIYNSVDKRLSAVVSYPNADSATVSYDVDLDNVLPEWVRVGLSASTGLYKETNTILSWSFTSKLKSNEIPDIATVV

Row | Structure (SMILES) | composite z-score
1 | CN1CCC(CCCO)=CC1C1CC1 (stereo unspecified) | 0.066
2 | NC(=O)NCC#Cc1ccc2c(c1)[C@]1(C(=O)N2)[C@H](C(=O)N2CCCCCCC2)[C@H]2C(=O)O[C@H](c3ccccc3)[C@H](c3ccccc3)N2[C@@H]1c1ccccc1OCCO | 1.11
3 | C=CCC(OC(C)=O)[C@@H]1[C@@H](N(Cc2cc3ccccc3o2)C(=O)c2ccc(C)cc2)c2cc(OCCCO)ccc2N1C(=O)c1ccc2ccccc2n1 (stereo partly specified) | -0.304
4 | CO[C@H]1COC(=O)[C@H](C)COC(=O)[C@H](Cc2ccccc2)NC(=O)CC=C[C@H]1C | -0.994
5 | C=CC[C@@]12N=C(c3ccc(OCCCO)cc3)O[C@@H]1c1ccccc1CN(Cc1ccccc1)C2=O | 1.02
6 | CCCC[C@@H]1C[C@H]1[C@@H](NC(=O)c1cccs1)c1ccc(Cl)cc1 | -0.782
7 | CO[C@H]1COC(=O)[C@H](CCSC)NC(=O)CC=C[C@@H](C)COC(=O)[C@@H](OCc2ccccc2)C=C[C@@H]1C | -0.623
8 | O=C1c2ccccc2[C@@]2(Cc3ccccc3N(CC(F)(F)F)C2=O)[C@H](c2ccc(CO)cc2)N1C1CCCCC1 | 0.709
9 | CC(C)(C)OC(=O)CC[C@@]1(C(=O)NCc2ccccc2)N=C(c2ccc(OCCCO)cc2)O[C@@H]1c1ccccc1 | 1.18
10 | CC[C@H]1C2=C3C(CC[C@H]4C(OC)OC[C@](C)([C@@H]34)N(C(=O)OC(C)(C)C)C2)C(CO)C1CO (stereo partly specified) | 1.16
11 | CO[C@]12C=C(Br)[C@@H](C[C@@H]1c1ccccc1)[C@@]1(CO1)C2=O | 0.0193
12 | COCCOC(=O)N1C(=O)[C@@]2(c3cc(C#CC4=CCCCC4)ccc31)[C@H](C(=O)NC[C@H](O)c1ccccc1)[C@H]1C(=O)O[C@H](c3ccccc3)[C@H](c3ccccc3)N1[C@@H]2c1ccc(OCCO)cc1 | 1.12
13 | C=C(CCCC)/C(=C/C[C@@H](OC(=O)c1ccncc1)c1cccc(OCCO)c1)c1cc(C(=O)OC)ccc1OC | 1.11
14 | COCCOC(=O)N1C(=O)[C@@]2(c3cc(C#CCC(C(=O)OC)C(=O)OC)ccc31)[C@H](C(=O)N1CCN(c3ncccn3)CC1)[C@H]1C(=O)O[C@H](c3ccccc3)[C@H](c3ccccc3)N1[C@@H]2c1ccc(O)cc1 | 1.01
15 | Cc1ccc(N2C(=O)c3ccccc3[C@](C)(C(=O)O)[C@@H]2c2ccc(CO)cc2)nc1 | -1.14
16 | CN(C)CCCC[C@@H]1NC(=O)[C@@H]2C[C@H](C(=O)NCCCCCNC(=O)CS)[C@H](c3ccc(O)cc3)N2C1=O | 1.15
17 | C=CCC(OC(C)=O)[C@@H]1[C@@H](N(Cc2ccc(-c3cccc(C(F)(F)F)c3)o2)C(=O)Cc2ccc(F)cc2)c2cc(OCCCO)ccc2N1C(=O)c1ccc(-c2ccccc2)cc1 (stereo partly specified) | -1.04
18 | C=CC[C@]1(C(=O)NCC(O)CO)N=C(c2ccc(OCCCO)cc2)O[C@H]1c1ccccc1 (stereo partly specified) | -0.49

Row | Structure (SMILES) | composite z-score
19 | CCOC(=O)C1=CC[C@@H](c2ccccc2)N(S(=O)(=O)c2ccc(C)cc2)[C@H]1C | 1.05
20 | O=C1O[C@H](c2ccccc2)[C@H](c2ccccc2)N2[C@H]1[C@@H](C(=O)NC[C@H](O)c1ccccc1)[C@]1(C(=O)Nc3ccc(C#CC4=CCCCC4)cc31)[C@H]2c1ccc(OCCO)cc1 | 1.11
21 | COC(=O)Cn1c(C(=O)N2CCCC2)cc2c1C[C@H]1CN(C(=O)c3ccccc3)[C@@](Cc3ccc(OC)cc3)(C(=O)OC)[C@@H]21 | 0.73
22 | COC(=O)C1=CC(c2ccc(CO)cc2)=CC(c2cccs2)N(Cc2cccc(OC(F)(F)F)c2)C=C1C(=O)OC (stereo unspecified) | 1.18
23 | O=C/C=C/c1ccccc1Cl | 0.0241
24 | CCOC(=O)C[C@H]1[C@H](OC(=O)c2ccccc2-c2ccccc2)[C@@H](NC(=O)C2CCCCC2)c2cc(OCCCO)ccc2N1C(=O)c1ccccc1 | 0.404
25 | CC1=C([C@H](O)CCc2ccccc2)[C@H](CO)[C@@H]2C(=O)N(Cc3ccccc3)C(=O)[C@@H]2C1 | 1.13
26 | C#CCCCON=C1C[C@@H](O)[C@@H](O)[C@@H]2[C@@H]3C(=O)N(Cc4ccc5c(c4)OCO5)C(=O)[C@@H]3CC[C@H]12 | 0.752
27 | CC(C)CNC(=O)[C@@]1(C)c2ccccc2C(=O)N(Cc2ccc(OC(F)(F)F)cc2)[C@H]1c1ccc(CO)cc1 | -1.74
28 | CCCC=C(CCC)[C@@H](NC(=O)c1ccccc1)c1ccccc1 | -0.604
29 | CO[C@H]1O[C@H](CO)[C@@H](OC(=O)Nc2ccccc2)[C@H](OC(=O)Nc2ccc3c(c2)OCO3)[C@@H]1OC(=O)Nc1ccc2c(c1)OCO2 | 1.12
30 | O=C(NCC(F)(F)F)[C@@H]1c2ccccc2C(=O)N(Cc2ccccc2Cl)[C@H]1c1ccc(CO)cc1 | -0.907
31 | CCN1C(C)=C(C(=O)OC)[C@@H](c2ccccc2)N2C(=O)[C@](O)(C(=O)OC)[C@@H](c3ccccc3)C(C(=O)c3ccccc3)=C12 | 0.352
32 | CC(=O)NCCCC[C@@H]1NC(=O)[C@H]2C[C@@H](C(=O)NCCCCCCN(C)C)[C@@H](c3cccc(OCCO)c3)N2C1=O | 1.16
33 | CCC(=O)[C@]12O[C@@]3([C@@H]4C(=O)OCC[C@@H]41)N(Cc1ccccc1)C(C)=C(C(=O)OC)[C@@H](c1ccccc1)N3C2=O | -1.17
34 | CCCCCCc1nc(-c2cc(C)c(OC)c(C)c2)cc2c1[Si](C(C)C)(C(C)C)O[C@H]2c1ccccc1 | -0.152
35 | O=C1C2C=CC(C(O)C(c3ccccc3)c3ccccc3)N(Nc3ccc([N+](=O)[O-])cc3)C2C(=O)N1c1ccccc1 (stereo unspecified) | 1.17
36 | CC(=O)NCCCC[C@@H]1NC(=O)[C@@H]2C[C@H](C(=O)NCCCCCNC(=O)CS)[C@H](c3ccc(O)cc3)N2C1=O | -0.579
